Data on 37 compounds can be found in ChEMBL document CHEMBL3988442, “University of Dundee, Small-Polar-MMV Screening Library” (2021).

Test [1] has as its target T1, Aspartate--tRNA(Asp/Asn) ligase (Mycobacterium tuberculosis (strain ATCC 25618 / H37Rv)) (UniProt P9WFW3). Also: in the data most compounds retested in dose-response had high values.
T1 sequence (whole entry): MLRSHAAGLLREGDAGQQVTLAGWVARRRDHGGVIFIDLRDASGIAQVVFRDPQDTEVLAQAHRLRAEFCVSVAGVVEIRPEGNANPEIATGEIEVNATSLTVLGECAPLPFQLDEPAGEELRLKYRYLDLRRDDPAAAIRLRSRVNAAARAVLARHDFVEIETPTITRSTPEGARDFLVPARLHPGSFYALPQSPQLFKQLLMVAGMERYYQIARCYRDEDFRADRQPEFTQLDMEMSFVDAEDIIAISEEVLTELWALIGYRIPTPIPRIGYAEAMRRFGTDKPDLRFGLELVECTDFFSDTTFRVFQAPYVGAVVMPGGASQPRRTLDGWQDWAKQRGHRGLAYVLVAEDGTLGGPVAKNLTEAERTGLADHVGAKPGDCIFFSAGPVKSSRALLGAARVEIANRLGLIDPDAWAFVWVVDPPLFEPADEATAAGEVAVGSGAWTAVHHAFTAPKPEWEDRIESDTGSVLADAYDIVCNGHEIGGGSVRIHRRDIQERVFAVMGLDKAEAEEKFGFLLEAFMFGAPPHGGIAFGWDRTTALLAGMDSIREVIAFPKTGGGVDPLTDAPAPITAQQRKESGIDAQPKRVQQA
As to the kind of experiment: Assay for Asp RNA synthetase-1 from Mycobacterium tuberculosis. The following applies: 30 µM. The arrangement: scale not given: direction of the effect not stated beside the values. It is filed as functional.

For test [2], the target named is Shiga toxin 2 (Escherichia coli O157:H7) (UniProt P09385+P09386). As to the kind of experiment: E. coli 0.157:H7 Shiga Toxin SOP - stx2 screening assay. More on the design: scale not given: direction of the effect not stated beside the values. It is filed as functional. The following applies: 30 µM.

Turning to `Cc1cc(C)nc(NC(=O)C(C)Oc2ccc3c(c2)OCO3)n1` (centres undefined), the Percent Effect was 12.6% in test [1] and -50% in test [2].
Take `FC(F)(F)Cn1ccnc1CN1CCOC(Cn2cccn2)C1` (centres undefined): the Percent Effect worked out at 1.38% in test [1] and 8.38% in test [2].
Turning to `CN1C(=O)C(C)(C)COc2cc(NS(=O)(=O)c3ccccc3)ccc21`, the Percent Effect in test [1] was -5.61%; in test [2], 8.93%.
As to `N#Cc1cn(C2CC2)c(=O)n(CC(O)c2ccccc2F)c1=O` (centres undefined), the Percent Effect in test [1] amounted to 0.3%; in test [2] it was 14.2%.
In the same order, the values of `COCCN1CCC2(CC1)CC(COC)N(c1ncccn1)C2` (centres undefined) are 0.446% and -9.07%.
In the same order, the values of `Cc1cc(NC(=O)NCc2ccccc2OC(F)F)n(C)n1` are -5.2% and -10.5%.
The like results for `O=C(CN1CCCCC1Cn1cncn1)NC1CCN(C2CC2)CC1` (centres undefined) were, in that order, -0.234% and -4.41%.
As for `Nc1cc(CCCNC(=O)NC2CC2)nn1-c1ccccc1`, the Percent Effect in test [1] was -4.03%; in test [2], -2.96%.
On to `Cc1ccc(CNCCOc2ccc(S(C)(=O)=O)cc2)cc1`, for which the Percent Effect in test [1] is 1.28%; in test [2], -76.7%.
Take `CS(=O)(=O)N1CCOCC2(CCN(C(=O)c3cccnc3)CC2)C1`: the Percent Effect in test [1] is -2.76%; in test [2], -13.1%.
For the compound `COc1ccccc1S(=O)(=O)Nc1ccc2c(C(=O)O)c[nH]c2c1`, the values for the Percent Effect in test [1] and in test [2] were 3.46% and 12.9%, respectively.
On to `CCc1c(C)nc2n(c1=O)CC(C(=O)Nc1nc3c(s1)CCCC3)CS2` (centres undefined), for which the Percent Effect in test [1] is 2.32%; in test [2] it was -5.2%.
In the same order, the values of `c1ccc2oc(NC3CCCN(Cc4noc(C5CC5)n4)C3)nc2c1` (centres undefined) are -5.59% and -6.82%.
In the case of `O=C(COc1cccc2c1CCC2=O)NCCOc1ccccc1`, the figures for the Percent Effect in test [1] and in test [2] were 12.7% and -35%, respectively.
Regarding `O=C(CCNC(=O)C1CCCC1)NCc1cccnc1-n1cncn1`, the results for the Percent Effect in test [1] and in test [2] were 0.59% and 23.7%, respectively.
In the case of `N#Cc1ccccc1C(=O)N1CCC2(CC(=O)NC2=O)C1` (centres undefined), the Percent Effect in test [1] was -0.613%; in test [2] it was -0.393%.
For `CC(CNCc1ccc(Cl)c(Cl)c1)Oc1ccccn1` (centres undefined), the Percent Effect in test [1] is -0.523%; in test [2], -59.8%.
Turning to `CN(C)CC1CN(Cc2ccc3c(c2)OCO3)Cc2nccn2C1` (centres undefined), the Percent Effect turned out to be 9.35% in test [1] and 4.74% in test [2].
On to `CCn1cnnc1CNC(=O)CCC(=O)c1ccc2c(c1)OCCO2`, for which the Percent Effect in test [1] was determined as 4.55%; in test [2], 13.7%.
The like results for `OCC1CCCN1c1cc(NCCNc2ccccn2)ncn1` (centres undefined) were, in that order, 8.62% and -85.7%.
In the same order, the values of `NC(=O)C1CCN(C(=O)c2cccc(CN3CCOCC3)c2)CC1` are -1.59% and 3.51%.
`CC(C)c1nnc2n1CCN(Cc1csc(CC(=O)N(C)C)n1)C2`: the Percent Effect in test [1] is -7.04%; in test [2] it was 18.3%.
Regarding `CCc1c(C(=O)N2CCN(CC(N)=O)CC2)cnn1C(C)(C)C`, the Percent Effect in test [1] is -2.87%; in test [2] it was 2.77%.
As for `Cc1cn[nH]c1C1CCCCN1C(=O)CCN1CCCCCC1` (centres undefined), the Percent Effect in test [1] stood at 8.57%; in test [2], 28.2%.
The like results for `CCN(C)c1ncnc2c1CCN(C(=O)N1CCCC1)CC2` were, in that order, 9% and -30.9%.
For the compound `Cc1cnccc1CN1C[C@@H](O)[C@H](Oc2ccccc2)C1`, the Percent Effect is 0.283% in test [1] and -4.47% in test [2].
The like results for `O=C(CCN1CCCC1=O)NCc1cccnc1Oc1ccccc1` were, in that order, -8.91% and 8.3%.
The like results for `COc1ncccc1C(=O)NCC1Cc2ccccc2O1` (centres undefined) were, in that order, 6.18% and 5.65%.
With `c1cnn(CC2CCCN2Cc2nc(-c3ccoc3)no2)c1` (centres undefined), the Percent Effect was 0.0441% in test [1] and -0.74% in test [2].
For the compound `Cn1ccc(CN2CCC(c3ccccc3)CC2)cc1=O`, the figures for the Percent Effect in test [1] and in test [2] were 4.58% and -3.12%, respectively.
In the same order, the values of `COc1ccc(C2OC(COc3ccccc3Br)=NN2C(C)=O)cc1` (centres undefined) are 0.568% and -36.2%.
In the same order, the values of `COc1ncccc1NC(=O)NCC1CCS(=O)(=O)C1` (centres undefined) are 1.33% and -1.65%.
The like results for `Cn1c2c(ccc1=O)CC(NS(C)(=O)=O)CC2` (centres undefined) were, in that order, -0.956% and -18%.
`O=C(CCc1ccc(Cl)s1)N1CCCC(n2cncn2)C1` (centres undefined): the Percent Effect in test [1] came out at 2.08%; in test [2], 5.05%.
With `COc1c(CNC(c2ccc(F)cc2)C(C)(C)C)c(C)nn1C` (centres undefined), the Percent Effect was -1.59% in test [1] and 40.7% in test [2].
In the case of `CCN(C)c1ncnc2c1CCN(Cc1csc(C)n1)CC2`, the Percent Effect in test [1] is -3.19%; in test [2] it was -3.16%.
The like results for `Cn1nc(CNC(=O)C2CC2)cc1C1CC1` were, in that order, -2.99% and -14.8%.
